From PubChem BioAssay AID1465 (SRMLSC, 2008)
Screen size: about 220,000 compounds; about 160 (0.073%) were called active.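 The calls were made as follows: active = fold induction of absorbance versus untreated yeast above a set limit, then at least 30% activation at any dose in follow-up; inconclusive = repeats straddling the limit, or above it without dose testing; inactive = fold induction below the set limit.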 Not all results are given here. Entries with a potency or affinity are not part of this list.

Assay: mitochondrial function rescue without frataxin homolog – Friedreich's ataxia, plus single-dose screen, dose response (AID 1465)
Conditions: S. cerevisiae Yfh1-off respiration, WST-1 reduction, 72 h; at 50 µM; stronger effect = higher value

| Structure (SMILES) | fold induction |
| --- | --- |
| O=C(C=C1CCN(c2ncc(C(F)(F)F)cc2Cl)CC1)NNC(=O)Nc1ccccc1 | 0.89 (inactive) |
| O=C1NN(c2ccc(F)cc2)C(=O)/C1=C\c1cnn(-c2ccccc2)c1 | 1.14 (inactive) |
| COc1ccc(NC(=O)c2csc3c2CCCCC3)c(OC)c1 | 1 (inactive) |
| COc1ccc(CNC(=O)CCS(=O)(=O)Cc2ccc(C)cc2)c(OC)c1 | 0.98 (inactive) |
| CCOC(=O)c1cnn(-c2ccccc2)c1NC(=O)c1ccccc1C | 0.92 (inactive) |
| COc1ccccc1NS(=O)(=O)c1cccc(C(=O)N/N=C/c2ccccc2OCC(=O)O)c1 | 0.99 (inactive) |
| CCN(CC)c1ccc(/C=N/NC(=O)c2cccc(S(=O)(=O)Nc3ccccc3OC)c2)cc1 | 1.14 (inactive) |
| O=C(NCc1n[nH]c(=S)n1-c1ccc(Cl)c(Cl)c1)c1cccs1 | 0.98 (inactive) |
| O=C(NNC1=C(C(=O)C(F)(F)F)CCC1)c1ccccc1Cl | 1.02 (inactive) |
| O=C(NNC1=C(C(=O)C(F)(F)F)CCC1)c1ccncc1 | 1.05 (inactive) |
| O=C(NNC1=C(C(=O)C(F)(F)F)CCC1)c1ccccc1O | 0.82 (inactive) |
| O=C(NNC1=C(C(=O)C(F)(F)F)CCC1)c1ccc(Cl)cc1 | 1.11 (inactive) |
| CN(C)c1ccc(NC(=O)C(=O)NCCOc2ccccc2)cc1 | 0.95 (inactive) |
| CC(C)=CC(=O)OCC(=O)Nc1cc(C)cc(C)c1 | 0.86 (inactive) |
| Cc1cc(C)nc(SCc2ccc(C(=O)N/N=C/c3ccccn3)cc2)n1 | 1.01 (inactive) |
| CCSc1nc(=O)n(-c2ccccc2)c(C)c1C(C)=O | 1.05 (inactive) |
| CC(C)C(=O)Nc1cccc(NC(=O)c2cccc([N+](=O)[O-])c2)c1 | 0.95 (inactive) |
| Cc1cc(C)n(CC(=O)Nc2ccccc2)n1 | 1.01 (inactive) |
| COc1cc(CNC(C)C)c(Br)cc1OC1CCCC1 | 1.02 (inactive) |
| Cc1sc2nc(SC3CCOC3=O)n(Cc3ccccc3)c(=O)c2c1C (stereo unspecified) | 0.94 (inactive) |
| CC(C)OCCCNC(=O)CCC(=O)NNc1nc2ccccc2c2nc(-c3ccccc3)nn12 | 0.97 (inactive) |
| Cc1ccc(NC2=C(Cl)C(=O)c3ccccc3C2=O)cc1 | 1.27 (inactive) |
| O=C1C(Cl)=C(Nc2ccc(O)cc2)C(=O)c2ccccc21 | 1.23 (inactive) |
| Cc1sc2ncn(CC(=O)Nc3ccccc3F)c(=O)c2c1-c1ccccc1 | 0.95 (inactive) |
| O=C(NCC(c1ccco1)N1CCCCC1)c1ccc2c(c1)S(=O)(=O)c1ccccc1C2=O (stereo unspecified) | 0.99 (inactive) |
| Cc1cc(C)nc(SCC(=O)c2cc3ccccc3oc2=O)n1 | 1.02 (inactive) |

| Structure (SMILES) | fold induction |
| --- | --- |
| CCCC(=O)c1cc2ccccc2oc1=O | 1.11 (inactive) |
| CCCCCC(=O)NC(=S)NNC(=O)CC | 0.75 (inactive) |
| CCCCC(=O)NC(=S)NNC(=O)CC#N | 0.83 (inactive) |
| CCCNC(=O)C1(CC2CC(c3ccccc3)=NO2)CCN(C(=O)CCCCCBr)CC1 (stereo unspecified) | 1.03 (inactive) |
| CCCC(=O)NC(c1ccccc1OC)c1ccc2cccnc2c1O (stereo unspecified) | 1.03 (inactive) |
| CCC(=O)NC(c1ccccc1OC)c1ccc2cccnc2c1O (stereo unspecified) | 0.67 (inactive) |
| O=C(NC(c1ccccc1)c1cc(Cl)c2cccnc2c1O)c1cccnc1 (stereo unspecified) | 0.87 (inactive) |
| CCCCC(=O)NC(c1ccco1)c1cc(Cl)c2cccnc2c1O (stereo unspecified) | 0.91 (inactive) |
| O=C(O)COc1ccccc1C(Nc1ccccn1)c1cc(Cl)c2cccnc2c1O (stereo unspecified) | 1.19 (inactive) |
| O=C(NC(c1ccc(Cl)cc1)c1cc(Cl)c2cccnc2c1O)c1cccnc1 (stereo unspecified) | 1.09 (inactive) |
| CCC(=O)NC(c1ccco1)c1cc(Cl)c2cccnc2c1O (stereo unspecified) | 1.13 (inactive) |
| CCCC(=O)NC(c1cccs1)c1cc(Cl)c2cccnc2c1O (stereo unspecified) | 1.06 (inactive) |
| O=C(Cn1c(COc2ccccc2)nc2ccccc21)Nc1cc(Cl)cc(Cl)c1 | 0.92 (inactive) |
| CO/N=C/c1ccc(N2CCN(C(=O)c3ccc(F)cc3)CC2)c([N+](=O)[O-])c1 | 0.84 (inactive) |
| CC(=O)Nc1ccc(CN2CCCC(C(=O)c3ccc(C(F)(F)F)cc3)C2)cc1 (stereo unspecified) | 0.88 (inactive) |
| Cc1cc2ccccc2n2c(SCC(=O)NCC3CCCO3)nnc12 (stereo unspecified) | 0.94 (inactive) |
| Cc1nc(SC(C)C(=O)Nc2cccc(C(F)(F)F)c2)c2c(C)c(C(=O)O)sc2n1 (stereo unspecified) | 1.09 (inactive) |
| COCCNC(=O)c1cnn2c(C(F)F)cc(-c3ccccc3)nc12 | 1.17 (inactive) |
| COC(=O)c1ccc(N)cc1O | 1.05 (inactive) |
| COC(=O)c1ccc(C(=O)OC)c(=O)[nH]1 | 1.03 (inactive) |
| COc1ccc(N2CCN(C(=O)c3ccc(C(C)(C)C)cc3)CC2)cc1 | 0.96 (inactive) |
| CC(=O)Nc1nc2cc3c(cc2s1)OCO3 | 0.99 (inactive) |
| COc1ccc(CCNC(=O)COC(=O)Cc2ccc(OC)cc2)cc1 | 0.8 (inactive) |
| CCOC(=O)c1c(C)oc2c1c(CN1CCN(C(=O)OCC)CC1)c(O)c1ccccc12 | 1.19 (inactive) |
| CCOC(=O)c1c(C)oc2c1c(C=NCCO)c(O)c1ccccc12 | 1.38 (inactive) |
